# Experimental data from PubChem BioAssay (EPA / NIEHS).
# Results filed as inconclusive are left out. More than one record can exist for a structure, and the calls need not agree. Activity calls are given as the source filed them. How the source made its calls: active means hit-call score of the fitted dose curve at least 0.9, where 1 is the maximum; inconclusive means response in the unintended direction; inactive means score below 0.9.
# Molecular target: Estrogen receptor (Homo sapiens) (UniProt P03372)
# Test: NVS_NR_hER: NovaScreen (NVS) Nuclear Receptor Binding Assay for human Estrogen Receptor (ER) (AID 2283348)
# Procedure: NVS_NR_hER is a biochemical, single-readout assay that uses extracted gene-proteins from MCF7 in a cell-free assay. Measurements were taken 18 hours after chemical dosing in a 96-well plate.NVS_NR_hER is one of one assay component(s) measured or calculated from the NVS_NR_hER assay. It is designed to make measurements of radioligand binding, a form of binding reporter, as detected with scintillation counting signals by Lysate-based radiodetection technology.Data from the assay component NVS_NR_hER was analyzed into 1 assay endpoint. This assay endpoint, NVS_NR_hER, was analyzed in the positive analysis fitting direction relative to DMSO as the negative control and baseline of activity. Using a type of binding reporter, loss-of-signal activity can be used to understand changes in the binding as they relate to the gene ESR1. Furthermore, this assay endpoint can be referred to as a primary readout, because the performed assay has only produced 1 assay endpoint. To generalize the intended target to other relatable targets, this assay endpoint is annotated to the nuclear receptor intended target family, where the subfamily is steroidal.
# Binding assays used specific radioligands (tritiated, iodinated) with non-radioactive competitive displacement ligands in agonist or antagonist protocols (as indicated) and various reference compounds and inhibitors to titrate specific binding to receptors and transporters. Most enzyme assays (CYPs, kinases, phosphatases, proteases, HDACs) used recombinant protein and specific substrates (fluorescence mostly, some colorimetric and radioactive) and inhibitors, followed by a biochemical separation of substrate and product. All assays for the biochemical HTS were initially run in duplicate at a single concentration (10 uM for CYP450 assays and 25 uM for all others). […] Each assay was run with positive and negative controls, and concurrent controls on every plate. The follow-up (secondary) screen tested active chemical-pairs in concentration series, as well as a few additional assays not tested in the primary screen, some selected negative inactives, and several cases re-run in the concentration series for confirmatory purposes.
# Estrogen receptor (Homo sapiens), sequence (P03372 whole entry, looked up): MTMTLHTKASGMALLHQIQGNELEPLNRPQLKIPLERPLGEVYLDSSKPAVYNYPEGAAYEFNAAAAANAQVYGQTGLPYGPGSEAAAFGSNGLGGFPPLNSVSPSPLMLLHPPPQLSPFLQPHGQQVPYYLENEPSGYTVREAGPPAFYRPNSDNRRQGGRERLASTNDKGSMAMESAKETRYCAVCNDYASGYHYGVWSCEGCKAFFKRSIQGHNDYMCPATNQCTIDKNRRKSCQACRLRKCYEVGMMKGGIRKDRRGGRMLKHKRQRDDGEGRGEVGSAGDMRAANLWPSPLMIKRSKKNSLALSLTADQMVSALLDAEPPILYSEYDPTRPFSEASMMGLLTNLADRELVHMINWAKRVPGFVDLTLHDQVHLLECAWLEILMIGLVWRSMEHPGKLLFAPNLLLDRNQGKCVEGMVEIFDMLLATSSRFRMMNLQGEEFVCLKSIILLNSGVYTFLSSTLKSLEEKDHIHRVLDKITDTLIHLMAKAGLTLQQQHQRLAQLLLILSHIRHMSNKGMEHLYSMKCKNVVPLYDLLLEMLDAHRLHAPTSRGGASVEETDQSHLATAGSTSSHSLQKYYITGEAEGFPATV
SMILES,outcome,AC50
ClC1=C(Cl)C2(Cl)C3C(Cl)C(Cl)CC3C1(Cl)C2(Cl)Cl (centres undefined),inactive,–
CCCCN(CCCC)SN(C)C(=O)Oc1cccc2c1OC(C)(C)C2,inactive,–
CCCCc1ccc(O)cc1,inactive,–
c1ccc(OP(Oc2ccccc2)Oc2ccccc2)cc1,inactive,–
Nc1ccc(Sc2ccc(N)cc2)cc1,–,11 µM (active)
CCCCCCCc1ccc(O)cc1,inactive,18.8 µM (active)
O=P(OCC(Br)CBr)(OCC(Br)CBr)OCC(Br)CBr (centres undefined),inactive,–
CCC(C)(C)c1ccc(O)cc1,inactive,–
CC(C)Nc1ccc(Nc2ccccc2)cc1,inactive,–
O=P1(N(CCCl)CCCl)NCCCO1 (centres undefined),inactive,15.7 µM (active)
O=S(=O)(c1ccc(O)cc1)c1ccc(O)cc1,–,4.77 µM (active)
COCCOCCO,inactive,–
CO/N=C(/C(=O)OC)c1ccccc1COc1ccccc1C,inactive,–
CCOP(=S)(OCC)SCn1nnc2ccccc2c1=O,inactive,–
CC(Cl)(Cl)C(=O)O,inactive,–
C=CC(=O)OCC(CC)(COC(=O)C=C)COC(=O)C=C,inactive,13.7 µM (active)
CC1(C)CN=C(NN=C(/C=C/c2ccc(C(F)(F)F)cc2)/C=C/c2ccc(C(F)(F)F)cc2)NC1,–,8.61 µM (active)
CCCN(CCC)c1c([N+](=O)[O-])cc(C(C)C)cc1[N+](=O)[O-],inactive,–
[N-]=[N+]=[N-],inactive,–
CCCCN(CC)C(=O)SCCC,–,3.02 µM (active)
ClC(Cl)(Cl)c1ccccc1,inactive,–
